# Measurements reported in PubChem BioAssay (NCATS).
# Values joined by “and” are separate entries in the source; they are usually repeats but may differ in a detail not shown here. Equal entries are not always repeated. Records with an inconclusive call do not appear. A call without a number means that no potency is given here. Some structures have more than one record in an assay (separate samples or runs), and their calls can disagree. Active and inactive are the calls of the source. Calls come from the whole dose curve; as a rule, active = well fitted curve in the direction sought with a large enough effect; inconclusive = small, poorly fitted or top-dose-only effect, or another doubt; inactive = no such curve, though single readings can be large; an effect the other way counts as inactive or inconclusive.
# Experiments:
# [1] = molecular target: Glutathione peroxidase 1 (Homo sapiens) (UniProt P07203); assay: Primary qHTS Assay for Inhibitors of Recombinant Selenoprotein Glutathione Peroxidase 1 (GPX1) (AID 1845191); note: nearly all actives have a fitted effect of over 65% in size
# Procedure, shortened: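 GR-coupled readout: NADPH consumption tracked by fluorescence, ex 340/em 450 nm, at t=0 and after 15 min at RT. Final mix 10 nM GPX1, 1 mM GSH, 0.5 mM CHP, 0.5 mM NADPH, 100 nM GR, 0.01% BSA, following 30 min enzyme–compound preincubation.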
# [2] = molecular target: Phospholipid hydroperoxide glutathione peroxidase GPX4 (Homo sapiens) (UniProt P36969); assay: Primary qHTS Assay for Inhibitors of Recombinant Selenoprotein Glutathione Peroxidase 4 (GPX4) (AID 1845192); note: nearly all actives have a fitted effect of over 65% in size; note: potency is the fitted concentration of half-maximal effect; for activity change, negative = inhibition: series mostly up to about 50 µM
# Procedure, shortened: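 Steps: GPX4 plus compound, 30 min RT; add GR/GSH/NADPH master mix; start with cumene hydroperoxide; read 340/450 nm fluorescence at 0 and 15 min. Finals were 200 nM GPX4, 1 mM GSH, 0.5 mM CHP, 0.5 mM NADPH, 100 nM GR.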
# [3] = molecular target: Luciferin 4-monooxygenase (Photinus pyralis) (UniProt P08659); assay: Primary firefly luciferase (FLuc) qHTS assay for identification of artifact compounds. (AID 1845220); note: nearly all actives have a fitted effect of over 60% in size; for activity change, negative = inhibition: series mostly up to about 54 µM
# Procedure, shortened: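 Enzymatic FLuc inhibition assay: compounds pre-exposed to luciferin/ATP (10 uM each) for 15 min, then purified P. pyralis enzyme at 10 nM added. Read-out: luminescence at 5 min.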
# [4] = Primary fluorescence-based thiol-reactive (MSTI) qHTS assay for identification of artifact compounds. (AID 1845221); note: nearly all actives have a fitted effect of over 65% in size; note: potency is the fitted concentration of half-maximal effect;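 for activity change, negative = thiol reactive: series mostly up to about 54 µM; thiol-reactive compounds lower the probe fluorescence signal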
# Procedure, shortened: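 Curve-fitted percent inhibition (4-parameter Hill) derived from fluorescence, Ex 525/Em 598 nm, scaled with Acetyl-MSTI and MSTI; 1 h incubation at room temperature.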
# [5] = tested on: Nanoluciferase (engineered Oplophorus gracilirostris luciferase); assay: Primary Nanoluciferase (NLuc) qHTS assay for identification of artifact compounds. (AID 1845222); note: potency is the fitted concentration of half-maximal effect;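 for activity, negative = inhibition: NLuc secreted into diluted conditioned medium of S16 cells; series mostly up to about 54 µM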
# Procedure, shortened: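 S16 cell supernatant NLuc, 1:55; cpds qHTS; 15 min RT dark; Nano-Glo substrate 1:100, 5 min; luminescence; Hill fit of % inhibition.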
# [6] = Primary redox qHTS assay for identification of artifact compounds. (AID 1845223)
# Procedure, shortened: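 Redox-cycling detection via DTT (250 uM final) oxidation coupled to Amplex Red (25 uM)/HRP (250 mU/mL) in HBSS. 15 min preincubation plus 30 min after DTT, room temperature. Ex/Em 525/598 nm; 4-parameter Hill fit against DMSO and 10 uM DA3003.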
# Phospholipid hydroperoxide glutathione peroxidase GPX4 (Homo sapiens), sequence (P36969 whole entry, looked up): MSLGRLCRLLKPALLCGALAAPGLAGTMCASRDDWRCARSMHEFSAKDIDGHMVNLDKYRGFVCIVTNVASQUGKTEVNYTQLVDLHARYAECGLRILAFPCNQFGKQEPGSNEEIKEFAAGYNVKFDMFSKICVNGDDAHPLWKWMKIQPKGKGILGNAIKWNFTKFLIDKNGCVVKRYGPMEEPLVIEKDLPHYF
# Glutathione peroxidase 1 (Homo sapiens), sequence (P07203 whole entry, looked up): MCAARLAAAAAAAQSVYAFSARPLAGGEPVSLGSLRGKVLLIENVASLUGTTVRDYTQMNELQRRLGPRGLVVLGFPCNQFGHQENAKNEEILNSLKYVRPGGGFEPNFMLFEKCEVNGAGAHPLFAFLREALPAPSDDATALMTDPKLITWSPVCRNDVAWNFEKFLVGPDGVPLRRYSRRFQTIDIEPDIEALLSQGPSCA
structure (smiles),measurement,setting,value
O=S1(=O)CCN(Cc2cc(NCC3CCOCC3)c3[nH]c(-c4ccccc4)cc3c2)CC1,Potency,[1],inactive
same,Potency,[2],inactive
same,Potency,[3],inactive
same,Potency,[4],1190 nM (active)
same,Potency,[5],inactive
C1=Cc2ccccc2C(=C2CCN(CCCCc3nn[nH]n3)CC2)c2ccccc21,Potency,[1],inactive
same,Potency,[2],inactive
same,Potency,[3],inactive
same,Potency,[4],inactive
same,Potency,[5],inactive
COc1ccc(NC(=O)c2ccc(-c3ccc(-c4nnc(C)o4)cc3C)cc2)cc1N1CCN(C)CC1,Potency,[1],inactive
same,Potency,[2],inactive
same,Potency,[3],inactive
same,Potency,[4],inactive
same,Potency,[5],1510 nM (active)
COCCNCc1ccc(-c2cc3nccc(Oc4ccc(NC(=O)C5(C(=O)Nc6ccc(F)cc6)CC5)cc4F)c3s2)nc1,Potency,[1],inactive
same,Potency,[2],inactive
same,Potency,[3],inactive
same,Potency,[4],inactive
same,Potency,[5],inactive
CCCOc1ccc(S(=O)(=O)N2CCN(CCO)CC2)cc1-c1nc2c(CCC)cn(CC)c2c(=O)[nH]1,Potency,[1],inactive
same,Potency,[2],inactive
same,Potency,[3],inactive
same,Potency,[4],inactive
same,Potency,[5],inactive
CC(CCC1(O)OC2CC3C4CC=C5C[C@@H](O[C@@H]6O[C@H](CO)[C@@H](O[C@@H]7O[C@@H](C)[C@H](O)[C@@H](O)[C@H]7O)[C@H](O)[C@H]6O[C@@H]6O[C@@H](C)[C@H](O)[C@@H](O)[C@H]6O)CC[C@]5(C)C4CC[C@]3(C)[C@@]2(O)[C@@H]1C)CO[C@@H]1O[C@H](CO)[C@@H](O)[C@H](O)[C@H]1O (some centres not stated),Potency,[1],inactive
same,Potency,[2],inactive
same,outcome,[3],inactive [at 11.6 µM]
same,"activity change, negative = thiol reactive",[4],40.3% [at 11.5 µM] (inactive)
same,"activity, negative = inhibition",[5],0% [at 11.6 µM] (inactive)
CCc1cc(C(N)=O)ccc1-n1nc(C(C)C)c2c(-n3cnc(-c4cnn(C)c4)c3)ccnc21,Potency,[1],inactive
same,Potency,[2],inactive
same,Potency,[3],inactive
same,Potency,[4],inactive
same,Potency,[5],inactive
CN1c2c(nc(N)[nH]c2=O)NC[C@@H]1CNc1ccc(C(=O)N[C@@H](CCC(=O)O)C(=O)O)cc1,Potency,[1],inactive
same,Potency,[2],inactive and 1.24 µM (active)
same,Potency,[3],inactive
same,Potency,[4],inactive
same,Potency,[5],inactive
CO[C@@H]1CC(OC2CCC3(C)C(CCC45CCC(C6=CC(=O)OC6)C(C)(CCC43)C5=O)C2)O[C@H](C)[C@@H]1O[C@@H]1O[C@H](CO[C@@H]2O[C@H](CO)[C@@H](O)[C@H](O)[C@H]2O)[C@@H](O)[C@H](O)[C@H]1O (some centres not stated),Potency,[1],inactive
same,Potency,[2],inactive
same,"activity change, negative = inhibition",[3],-4.2% [at 11.6 µM] (inactive)
same,"activity change, negative = thiol reactive",[4],-1.23% [at 11.5 µM] (inactive)
same,"activity, negative = inhibition",[5],-1.95% [at 11.6 µM] (inactive)
COc1ccc(CCN(C)CCCOc2nsc(-c3ccccc3)n2)cc1OC,Potency,[1],inactive
same,Potency,[2],inactive
same,Potency,[3],inactive
same,Potency,[4],inactive
same,Potency,[5],inactive
Cc1cc2c(c(=O)o1)C=C1CC[C@H]([C@H](C)Cn3cnc(=N)c4[nH]cnc43)C[C@@H]1O2,Potency,[1],inactive
same,Potency,[2],inactive
same,Potency,[3],inactive
same,Potency,[4],inactive
same,Potency,[5],inactive
C[C@@H]1O[C@@H](O[C@H]2[C@H](OC(=O)[C@]34CCC(C)(C)C[C@H]3C3=CCC5[C@@]6(C)C[C@H](O)[C@H](O[C@@H]7O[C@H](C(=O)O)[C@@H](O)[C@H](O)[C@H]7O)[C@@](C)(CO)C6[C@H](O)C[C@@]5(C)[C@]3(C)C[C@H]4O)O[C@@H](CO)[C@@H]2O)[C@H](O)[C@H](O)[C@H]1O[C@@H]1OC[C@@H](O)[C@H](O[C@H]2OC[C@](O)(CO)[C@H]2O)[C@H]1O (some centres not stated),outcome,[1],inactive [at 9.52 µM]
same,outcome,[2],inactive [at 9.73 µM]
same,outcome,[3],inactive [at 11.6 µM]
same,"activity change, negative = thiol reactive",[4],391% [at 11.5 µM] (inactive)
same,"activity, negative = inhibition",[5],1.66% [at 11.6 µM] (inactive)
C/C=C(\C)C(=O)OC1C(C)C2(O)C(C=C(CO)CC3(O)C(=O)C(C)=CC32)C2C(C)(C)C12OC(C)=O (configuration not stated),Potency,[1],inactive
same,Potency,[2],inactive
same,Potency,[3],inactive
same,Potency,[4],inactive
same,Potency,[5],inactive
COC(=O)CC1OC(C)C2=C(O)c3c(O)cccc3C(=O)C23OC13 (configuration not stated),Potency,[1],inactive
same,Potency,[2],inactive
same,Potency,[3],inactive
same,Potency,[4],3290 nM (active)
same,Potency,[5],inactive
Fc1ccc(CN2CCC(Nc3ccc(C(F)(F)F)nn3)CC2)cc1F,Potency,[1],inactive
same,Potency,[2],inactive
same,Potency,[3],inactive
same,Potency,[4],inactive
same,Potency,[5],inactive
CN(C)CCOc1cc(NS(=O)(=O)c2c(Cl)cc(C(F)(F)F)cc2Cl)ccc1Cl,Potency,[1],inactive
same,Potency,[2],inactive
same,Potency,[3],inactive
same,Potency,[4],inactive
same,Potency,[5],inactive
C[C@@H]1O[C@@H](O[C@H]2CC[C@@]3(C)C(CC[C@]4(C)C3CC=C3[C@@H]5CC(C)(C)CC[C@]5(C(=O)O[C@@H]5O[C@H](CO)[C@@H](O)[C@H](O)[C@H]5O)CC[C@]34C)[C@]2(C)CO)[C@H](O)[C@H](O[C@@H]2O[C@H](CO)[C@@H](O)[C@H](O)[C@H]2O)[C@H]1O (some centres not stated),Potency,[1],inactive
same,Potency,[2],inactive
same,outcome,[3],inactive [at 11.6 µM]
same,"activity change, negative = thiol reactive",[4],278% [at 11.5 µM] (inactive)
same,"activity, negative = inhibition",[5],2.95% [at 11.6 µM] (inactive)
CCC/C=C/C(=O)O[C@H]1CC(C)(C)CC2[C@@]13[C@H](O)C[C@]1(C)[C@@]2(CCC2[C@@]4(C)CC[C@H](O[C@@H]5O[C@H](C(=O)O)[C@@H](O)[C@H](O[C@@H]6O[C@H](CO)[C@H](O)[C@H](O)[C@H]6O[C@@H]6O[C@@H](C)[C@H](O)[C@@H](O)[C@H]6O[C@@H]6OC[C@](O)(CO)[C@H]6O)[C@H]5O[C@@H]5O[C@H](CO)[C@H](O)[C@H](O)[C@H]5O)C(C)(C)C4CC[C@]21C)O[C@H]3O (some centres not stated),outcome,[1],inactive [at 9.52 µM]
same,"activity change, negative = inhibition",[2],-7.28% [at 9.73 µM] (inactive)
same,"activity change, negative = inhibition",[3],0.937% [at 11.6 µM] (inactive)
same,"activity change, negative = thiol reactive",[4],163% [at 11.5 µM] (inactive)
same,"activity, negative = inhibition",[5],2.33% [at 11.6 µM] (inactive)
COc1ccc(CN2CCN(C(=O)CCNC(=O)c3ccc(C(C)(C)C)cc3)CC2)cc1,Potency,[1],inactive
same,Potency,[2],inactive
same,Potency,[3],inactive
same,Potency,[4],inactive
same,Potency,[5],inactive
same,Potency,[6],inactive
Cc1cccc(-c2[nH]ncc2-c2ccc(F)c(-c3cnn(CCO)c3)c2)n1,Potency,[1],inactive
same,Potency,[2],inactive
same,Potency,[3],inactive
same,Potency,[4],inactive
same,Potency,[5],inactive
same,Potency,[6],inactive
CC(=O)O[C@H]1C[C@H](OC(C)=O)[C@]2(C)[C@H](CC[C@@]34O[C@@H]3C3=C(C)C(=O)O[C@@H]3C[C@H]42)C1(C)C,Potency,[1],inactive
same,Potency,[2],inactive
same,Potency,[3],inactive
same,Potency,[4],inactive
same,Potency,[5],inactive
